# Assay outcomes: PubChem BioAssay, several laboratories
# PostGolgi yeast: growth inhibition of a yeast mutant, post-Golgi transport screen; inhibition, % at 10 µM; hit rate 0.9% among 98,000; AID 739; post-Golgi transport phenotypic cell assay;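 also: yeast cells grown in 1536-well plates; yeast grown about 18 h at 30C before absorbance read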
# PostGolgi ctrl: yeast control strain growth, post-Golgi counter-screen | efflux-deficient yeast background strain, growth absorbance A615, 16 h | hit rate 5% among 98,000 | inhibition, % at 10 µM | AID 738
# CYP2C9 activ: CYP2C9 (human) activation. P11712. recombinant CYP2C9, luciferin-H conversion, luminescence; active compounds read high; factor 1 = untreated enzyme, 0 = blocked. activation factor at 5 µM. hit rate 1.4% among 96,000. AID 1024;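 active = activation factor of 2 or more for CYP2C9 at a 5 µM dose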;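 also: 0 = sulfaphenazole-blocked wells and 1 = vehicle-only wells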
# Target sequence (P11712 whole entry, looked up): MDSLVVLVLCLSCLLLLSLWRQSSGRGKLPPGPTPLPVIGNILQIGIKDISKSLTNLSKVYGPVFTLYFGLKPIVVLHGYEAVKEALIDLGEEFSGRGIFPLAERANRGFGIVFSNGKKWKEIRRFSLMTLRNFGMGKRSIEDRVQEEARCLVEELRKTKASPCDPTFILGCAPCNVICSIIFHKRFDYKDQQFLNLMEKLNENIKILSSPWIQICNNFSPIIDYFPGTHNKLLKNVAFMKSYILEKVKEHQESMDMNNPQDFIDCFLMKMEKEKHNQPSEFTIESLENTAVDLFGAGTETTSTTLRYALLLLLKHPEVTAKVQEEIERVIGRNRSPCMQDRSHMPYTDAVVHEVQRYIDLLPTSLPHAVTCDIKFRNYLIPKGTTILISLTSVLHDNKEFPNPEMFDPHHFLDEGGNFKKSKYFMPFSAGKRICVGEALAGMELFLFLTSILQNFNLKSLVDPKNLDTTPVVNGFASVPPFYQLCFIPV
# CYP2C9 inh: human CYP2C9 inhibition; P11712; CYP2C9 Supersomes, luciferin-H conversion, luminescence; inhibition, % at 5 µM; hit rate 20% among 96,000; AID 777;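 active = blocking of liver enzyme CYP2C9 beyond about 50% at 5 µM, limit read from the data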
# CYP2C19 activ: increases human CYP2C19 enzyme activity; P33261; recombinant CYP2C19, luciferin-H EGE luminescence; active compounds read high; 0 = fully inhibited enzyme, 1 = untreated enzyme; activation factor at 5 µM; 96,000 tested, under 10 active; AID 1025;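 active = activation factor of at least 2 at 5 µM in the primary screen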;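 also: 0 = wells with 2.5 mM tranylcypromine and 1 = vehicle-only wells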
# CYP2C19 inh: blocks human cytochrome P450 2C19; P33261; CYP2C19 Supersomes, luciferin-H EGE luminescence, 30 min; inhibition, % at 5 µM; hit rate 21% among 96,000; AID 778;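 active = CYP2C19 inhibition above a set limit at 5 µM in the primary screen, cut at about 50% in these data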;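 also: plate controls were negative control wells for no effect and 2.5 mM tranylcypromine positive control for full effect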
# * = called active by the depositor; x = no result given. The list is not random: actives were taken first. Their share in the collection is about 32%. Rule as the data show it, unless noted: active = inhibition above about 30%; inactive = the rest.
SMILES,PostGolgi yeast,PostGolgi ctrl,CYP2C9 activ,CYP2C9 inh,CYP2C19 activ,CYP2C19 inh
O=C(NCCn1ccc2ccccc21)C1CCCCC1,0.4,21.9,x,x,x,x
COc1ccc(/C=C2\CCCC(C(=O)C(F)(F)F)=C2O)cc1,-8.3,1.8,0.2,81.7*,1.1,-13.8
Cc1ccccc1C(=O)N=c1sccn1C,15.8,9.7,0.8,22.4,0.1,93.1*
O=C(c1ccccn1)c1conc1C(=O)c1ccc(Br)cc1,-1.4,-2.4,0.4,56.7*,0.1,85.8*
COc1cccc(NC(=O)CSc2nnc(-c3cccs3)n2C)c1,7.2,-6.7,0.9,11.3,0.8,24.1
COCCNC(=O)c1cc(-c2ccc(Cl)c(Cl)c2)on1,0.2,20.0,1,-3.9,1.2,-15.5
CC(C)c1ccc(N2CCN(C(=O)c3ccccc3NC(=O)/C=C\C(=O)O)CC2)cc1,-1.6,4.1,1,1.3,1,-4.8
CCc1ccc2oc(-c3cc(N)ccc3O)nc2c1,21.6,52.7*,0.7,32.3,0.6,43.5
COc1cccc(/C=N/n2cncn2)c1OCC#N,3.1,4.7,0.7,25.4,0.2,77.6*
COc1ccc(CCNC(=O)CN(c2ccc(C)cc2)S(=O)(=O)c2c(C)noc2C)cc1OC,-1.3,28.2,0.6,39.5,0.1,92.1*
CCCCN(CCCC)S(=O)(=O)c1ccc(OC)c2ncccc12,2.1,13.5,0.3,66.4*,0.9,14.2
CC1CN(c2nnnn2-c2ccccc2)CC(C)O1 (stereo not given),3.9,-1.7,1,-1.8,0.3,74.1*
CCOC(=O)CSc1n[nH]c(-c2ccco2)n1,-3.0,4.4,1,-1.5,1,-1.8
COc1cccc(C2Nc3cc(Cl)c(S(N)(=O)=O)cc3S(=O)(=O)N2)c1 (stereo not given),-1.0,3.0,0.9,14.5,1.2,-17.3
O=C(Nc1ccc(C(=O)N2CCCC2)cc1)c1ccc2c(c1)OCO2,-1.4,-1.4,0.6,39.9,0.6,42.3
CCC1CCCCN1Cc1nc2c(c(=O)n(C)c(=O)n2C)n1Cc1cccc2ccccc12 (stereo not given),x,x,0.6,40.3,0.9,9.7
Cc1cnc(N)c2c(=O)oc3ccccc3c12,-5.6,-1.1,2*,-102.3,1,-4.6
CCc1nc(-c2ccccc2O)n(-c2ccccc2)n1,9.1,11.3,0.8,18.5,0.3,74.5*
CCN(c1cccc(C)c1)c1nc2ccsc2c(=O)s1,-4.0,29.3,0.1,86.7*,0.3,65.4*
O=S(=O)(N1CCCCC1)N1CCN(c2ccc(F)cc2)CC1,2.8,4.7,0.6,44.1,0.4,57.5*
COc1ccc(NC(=O)CSc2nc3c(cc2C#N)CN(C)CC3)cc1,5.9,-6.5,0.3,65.8*,0.9,9.8
Cc1noc(C)c1CSc1nc2ccccc2nc1NS(=O)(=O)c1ccc(Cl)cc1,7.0,-1.0,0.1,87.1*,1,4.0
NC(=O)CNC(=O)[C@@H]1CC2(CC(c3cccc(Br)c3)=NO2)CN1C(=O)c1ccc(Br)cc1 (stereo not given in full),-9.9,-0.3,0.8,17.5,0.8,18.5
CCCCc1nc2ccccc2n1Cc1nnc2n1-c1ccccc1SC2,-0.6,5.2,0.1,92.4*,0.1,90.8*
CC(C)CCNC(=O)COC(=O)c1ccc(Br)o1,-3.4,15.2,0.7,26.4,0.5,49.7
SMILES,PostGolgi yeast,PostGolgi ctrl,CYP2C9 activ,CYP2C9 inh,CYP2C19 activ,CYP2C19 inh
Cc1c(-n2cc(C(=O)c3cc(Br)ccc3O)cc(C#N)c2=O)c(=O)n(-c2ccccc2)n1C,-0.5,12.2,0.4,64.4*,0.6,36.0
CCc1ccccc1NC(=O)COC(=O)C1CC(=O)N(c2ccc(F)cc2)C1 (stereo not given),-7.4,7.3,1,2.7,0.9,10.4
CC(C)=C1C2CCC1C1C(=O)N(c3nc(-c4ccc(F)cc4)c(C)s3)C(=O)C21 (stereo not given),5.3,16.2,1.7,-73.6,0.8,24.0
CCCc1nc2cc(CC(=O)OC)ccc2o1,-3.9,1.2,1,1.1,0.8,19.9
CC(C)OC(=O)c1c(NC(=O)c2ccco2)sc2c1CCCCC2,26.4,24.6,0.7,33.1,0.9,14.7
O=C(NCc1cccnc1)c1ccc(S(=O)(=O)N2CCCCC2)cc1,-7.0,0.6,0.5,46.8,0.4,61.3*
O=C(Nc1nccs1)c1ccc2nccnc2c1,-5.3,5.7,0.8,22.7,0.9,8.2
Cc1ccccc1S(=O)(=O)Cc1ccc(C(=O)N2CCN(c3cccc(C)c3C)CC2)o1,0.3,38.2*,0.3,73.3*,0.5,49.3
CCc1nnc(NC(=O)C(C)N2C(=O)C3C4C=CC(C4)C3C2=O)s1 (stereo not given),10.2,-1.3,1,2.9,1.2,-16.1
Nc1nc(Cn2nnc(-c3ccccc3Cl)n2)nc(N2CCOCC2)n1,-3.3,9.2,0.9,12.9,0.4,55.4*
O=C(NCc1cccnc1)C1CCCCN1S(=O)(=O)c1ccc(F)cc1 (stereo not given),1.1,14.6,0.7,29.3,0.2,80.1*
CCOC(=O)c1cnc2c(-c3ccccc3)cnn2c1N,-3.6,6.3,0.4,57.3*,0.4,63.4*
O=c1oc2ccccc2c2nccnc12,-0.2,-4.0,1.2,-15.6,1.1,-13.8
O=C(CN(CC1CCCO1)S(=O)(=O)c1ccc(S(=O)(=O)NC2CC2)cc1)Nc1ccccc1 (stereo not given),4.0,-9.6,0,97.0*,0.3,73.5*
c1ccc(Cn2ccnc2-c2ccco2)cc1,-7.8,9.5,1.1,-7.3,0.9,7.4
O=C(CN1C(=O)c2ccccc2S1(=O)=O)Nc1ccc(S(=O)(=O)N2CCCC2)cc1,-1.2,1.3,0.1,91.5*,0.6,42.5
Clc1ncc(CN2CCN(Cc3ccccc3)CC2)s1,3.0,6.8,0.9,7.7,0.3,74.2*
CCOc1ccc(C(=O)NC(=S)Nc2ccccn2)cc1[N+](=O)[O-],-1.1,-2.2,x,x,x,x
Cc1ccc(-c2cnc(NC(=O)CCC(=O)N3CCCCC3)n2C)cc1,0.8,3.5,1.3,-25.0,1.1,-7.6
Cc1cccc(NC(=S)NC2CC3CCCC(C2)N3Cc2cccs2)c1 (stereo not given),1.6,8.0,1.1,-6.7,1.1,-7.6
O=C(NC(=S)Nc1cc([N+](=O)[O-])ccc1Cl)c1ccccc1,17.4,7.3,0.9,9.9,0.9,7.6
CC1(C)CC(=O)c2sc(NC(=O)c3ccco3)nc2C1,3.8,6.1,0.7,28.6,0.9,10.9
Cc1c(C(=O)NCc2ccccc2)oc2ccc(S(=O)(=O)N3CCCC3)cc12,-5.8,6.5,0.7,32.7,1,4.3
O=C(C1CCCCC1)N1CCN(c2ncccn2)CC1,-6.7,-0.2,0.9,11.0,0.8,15.5
COc1cc2cc(C(=O)O)n(C)c2c(OC)c1OC,17.7,4.1,1,1.5,1,-4.8
CC1CCN(S(=O)(=O)c2ccc3c(c2)c(=O)c(C(=O)N2CCCCC2)cn3C)CC1,2.5,8.3,1,0.8,1,0.1
